How the values were obtained:
[1] = molecular target: ALK tyrosine kinase receptor (Homo sapiens) (UniProt Q9UM73); conditions: at 10 µM
[2] = molecular target: T1, Activin receptor type-1B (Homo sapiens) (UniProt P36896); conditions: at 1 µM
T1 sequence (whole entry): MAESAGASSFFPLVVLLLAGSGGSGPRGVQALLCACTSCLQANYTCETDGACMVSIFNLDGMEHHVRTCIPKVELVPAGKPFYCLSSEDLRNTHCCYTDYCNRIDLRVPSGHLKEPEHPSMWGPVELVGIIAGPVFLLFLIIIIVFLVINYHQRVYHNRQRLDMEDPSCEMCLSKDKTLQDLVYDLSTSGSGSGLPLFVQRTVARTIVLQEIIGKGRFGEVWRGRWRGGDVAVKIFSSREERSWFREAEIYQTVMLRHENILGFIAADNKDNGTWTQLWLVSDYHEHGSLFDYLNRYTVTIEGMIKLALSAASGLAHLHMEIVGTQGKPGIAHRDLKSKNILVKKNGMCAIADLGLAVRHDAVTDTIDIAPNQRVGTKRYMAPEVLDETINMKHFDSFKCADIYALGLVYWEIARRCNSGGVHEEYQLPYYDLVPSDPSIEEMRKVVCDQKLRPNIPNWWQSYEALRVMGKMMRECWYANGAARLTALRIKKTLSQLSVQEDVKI

[3] = molecular target: T1, Activin receptor type-1B (Homo sapiens); conditions: at 10 µM
[4] = molecular target: T2, AMP-activated protein kinase (AMPK) alpha-1/beta-1/gamma-1 (Homo sapiens) (UniProt P54619+Q9Y478+Q13131); conditions: at 1 µM
[5] = molecular target: T2, AMP-activated protein kinase (AMPK) alpha-1/beta-1/gamma-1 (Homo sapiens); conditions: at 10 µM
[6] = molecular target: T3, AMP-activated protein kinase, AMPK (Homo sapiens) (UniProt P54646+O43741+P54619+Q9UGJ0+Q9Y478+Q13131+Q9UGI9); conditions: at 1 µM
[7] = molecular target: T3, AMP-activated protein kinase, AMPK (Homo sapiens); conditions: at 10 µM
[8] = molecular target: T4, NUAK family SNF1-like kinase 1 (Homo sapiens) (UniProt O60285); conditions: at 1 µM
T4 sequence (whole entry): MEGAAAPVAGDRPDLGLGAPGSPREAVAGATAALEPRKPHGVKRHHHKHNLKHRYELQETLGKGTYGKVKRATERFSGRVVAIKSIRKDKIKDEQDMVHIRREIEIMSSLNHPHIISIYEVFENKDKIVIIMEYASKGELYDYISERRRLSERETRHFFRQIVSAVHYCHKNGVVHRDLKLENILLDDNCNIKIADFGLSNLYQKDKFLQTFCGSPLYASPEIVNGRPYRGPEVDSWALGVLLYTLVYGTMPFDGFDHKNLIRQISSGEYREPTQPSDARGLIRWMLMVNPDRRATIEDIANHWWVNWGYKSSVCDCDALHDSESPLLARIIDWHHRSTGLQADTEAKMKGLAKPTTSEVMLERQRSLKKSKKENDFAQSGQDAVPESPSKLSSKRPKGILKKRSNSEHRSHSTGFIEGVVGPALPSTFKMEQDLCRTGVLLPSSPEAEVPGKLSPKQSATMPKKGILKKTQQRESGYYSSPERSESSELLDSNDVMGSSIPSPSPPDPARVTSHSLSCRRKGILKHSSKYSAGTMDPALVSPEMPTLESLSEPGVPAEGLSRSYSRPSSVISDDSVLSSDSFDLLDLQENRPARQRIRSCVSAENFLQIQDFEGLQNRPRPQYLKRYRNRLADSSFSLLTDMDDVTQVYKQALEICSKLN

[9] = molecular target: T4, NUAK family SNF1-like kinase 1 (Homo sapiens); conditions: at 10 µM
[10] = molecular target: T5, Mitogen-activated protein kinase kinase kinase 5 (Homo sapiens) (UniProt Q99683); conditions: at 1 µM
T5 sequence (whole entry): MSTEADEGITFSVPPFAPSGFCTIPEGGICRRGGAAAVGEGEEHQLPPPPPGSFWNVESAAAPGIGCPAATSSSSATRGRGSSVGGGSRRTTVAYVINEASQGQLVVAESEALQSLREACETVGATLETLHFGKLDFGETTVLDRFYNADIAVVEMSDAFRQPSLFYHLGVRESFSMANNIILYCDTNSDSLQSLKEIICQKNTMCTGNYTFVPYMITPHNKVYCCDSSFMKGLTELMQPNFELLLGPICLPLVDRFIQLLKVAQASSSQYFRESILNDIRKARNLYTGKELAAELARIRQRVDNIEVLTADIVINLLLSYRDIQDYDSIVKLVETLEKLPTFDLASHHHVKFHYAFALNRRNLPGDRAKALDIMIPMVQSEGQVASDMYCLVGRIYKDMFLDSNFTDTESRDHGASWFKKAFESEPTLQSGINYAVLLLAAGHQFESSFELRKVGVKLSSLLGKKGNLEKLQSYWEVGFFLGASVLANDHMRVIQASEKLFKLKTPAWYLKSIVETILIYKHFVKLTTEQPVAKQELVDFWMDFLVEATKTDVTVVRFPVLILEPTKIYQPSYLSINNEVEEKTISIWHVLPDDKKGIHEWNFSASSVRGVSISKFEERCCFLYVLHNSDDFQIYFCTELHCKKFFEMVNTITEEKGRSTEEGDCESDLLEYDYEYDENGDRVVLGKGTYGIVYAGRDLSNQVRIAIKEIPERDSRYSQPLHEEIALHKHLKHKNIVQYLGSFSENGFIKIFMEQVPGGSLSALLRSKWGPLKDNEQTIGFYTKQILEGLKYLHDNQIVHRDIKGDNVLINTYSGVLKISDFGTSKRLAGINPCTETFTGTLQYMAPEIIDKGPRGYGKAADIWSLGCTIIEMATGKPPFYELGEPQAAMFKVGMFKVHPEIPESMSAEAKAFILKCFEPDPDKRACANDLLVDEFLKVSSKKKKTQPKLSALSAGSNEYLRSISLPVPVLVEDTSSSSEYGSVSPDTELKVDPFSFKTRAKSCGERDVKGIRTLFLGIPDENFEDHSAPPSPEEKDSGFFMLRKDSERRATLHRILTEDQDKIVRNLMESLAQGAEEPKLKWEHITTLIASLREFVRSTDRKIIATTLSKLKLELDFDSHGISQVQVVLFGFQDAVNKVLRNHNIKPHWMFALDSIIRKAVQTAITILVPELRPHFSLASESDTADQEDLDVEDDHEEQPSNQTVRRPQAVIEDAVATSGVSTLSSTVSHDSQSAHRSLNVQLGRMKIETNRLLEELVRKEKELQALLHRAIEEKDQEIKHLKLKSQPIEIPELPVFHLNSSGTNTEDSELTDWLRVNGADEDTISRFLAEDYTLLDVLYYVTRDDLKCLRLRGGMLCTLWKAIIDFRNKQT

T2 sequence (P54619 whole entry): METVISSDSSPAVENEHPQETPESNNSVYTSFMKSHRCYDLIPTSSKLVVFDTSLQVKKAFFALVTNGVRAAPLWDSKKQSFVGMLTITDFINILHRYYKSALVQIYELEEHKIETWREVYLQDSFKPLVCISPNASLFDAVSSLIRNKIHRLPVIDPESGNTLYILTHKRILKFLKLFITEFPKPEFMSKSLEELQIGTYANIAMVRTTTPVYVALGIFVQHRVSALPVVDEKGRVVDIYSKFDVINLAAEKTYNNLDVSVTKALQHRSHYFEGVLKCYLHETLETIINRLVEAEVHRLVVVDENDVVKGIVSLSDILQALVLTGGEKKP
T2 sequence (Q13131 whole entry partner): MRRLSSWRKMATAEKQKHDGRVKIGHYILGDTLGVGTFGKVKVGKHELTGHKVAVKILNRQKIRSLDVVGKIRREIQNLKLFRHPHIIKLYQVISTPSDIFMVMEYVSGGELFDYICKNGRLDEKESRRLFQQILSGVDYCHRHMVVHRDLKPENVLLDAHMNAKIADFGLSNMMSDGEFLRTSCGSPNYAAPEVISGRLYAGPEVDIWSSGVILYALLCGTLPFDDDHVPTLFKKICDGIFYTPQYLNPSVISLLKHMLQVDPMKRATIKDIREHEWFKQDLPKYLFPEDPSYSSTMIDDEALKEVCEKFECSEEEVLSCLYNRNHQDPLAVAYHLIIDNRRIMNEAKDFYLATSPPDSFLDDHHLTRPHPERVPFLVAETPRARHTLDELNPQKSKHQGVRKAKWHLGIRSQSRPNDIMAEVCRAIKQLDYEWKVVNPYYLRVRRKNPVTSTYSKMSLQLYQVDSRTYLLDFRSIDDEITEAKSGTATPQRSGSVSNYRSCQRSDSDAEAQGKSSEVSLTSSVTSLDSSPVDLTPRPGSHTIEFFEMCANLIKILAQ
T2 sequence (Q9Y478 2-270 partner limits assumed): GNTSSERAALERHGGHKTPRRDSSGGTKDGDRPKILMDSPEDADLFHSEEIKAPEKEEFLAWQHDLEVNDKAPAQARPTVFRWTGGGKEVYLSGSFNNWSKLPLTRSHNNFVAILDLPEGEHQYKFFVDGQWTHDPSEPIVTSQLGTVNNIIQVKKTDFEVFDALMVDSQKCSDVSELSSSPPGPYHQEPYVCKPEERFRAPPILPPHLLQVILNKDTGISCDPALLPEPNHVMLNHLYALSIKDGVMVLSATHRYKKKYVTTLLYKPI
Chain of ALK tyrosine kinase receptor (Homo sapiens) (Q9UM73 19-1620 limits assumed): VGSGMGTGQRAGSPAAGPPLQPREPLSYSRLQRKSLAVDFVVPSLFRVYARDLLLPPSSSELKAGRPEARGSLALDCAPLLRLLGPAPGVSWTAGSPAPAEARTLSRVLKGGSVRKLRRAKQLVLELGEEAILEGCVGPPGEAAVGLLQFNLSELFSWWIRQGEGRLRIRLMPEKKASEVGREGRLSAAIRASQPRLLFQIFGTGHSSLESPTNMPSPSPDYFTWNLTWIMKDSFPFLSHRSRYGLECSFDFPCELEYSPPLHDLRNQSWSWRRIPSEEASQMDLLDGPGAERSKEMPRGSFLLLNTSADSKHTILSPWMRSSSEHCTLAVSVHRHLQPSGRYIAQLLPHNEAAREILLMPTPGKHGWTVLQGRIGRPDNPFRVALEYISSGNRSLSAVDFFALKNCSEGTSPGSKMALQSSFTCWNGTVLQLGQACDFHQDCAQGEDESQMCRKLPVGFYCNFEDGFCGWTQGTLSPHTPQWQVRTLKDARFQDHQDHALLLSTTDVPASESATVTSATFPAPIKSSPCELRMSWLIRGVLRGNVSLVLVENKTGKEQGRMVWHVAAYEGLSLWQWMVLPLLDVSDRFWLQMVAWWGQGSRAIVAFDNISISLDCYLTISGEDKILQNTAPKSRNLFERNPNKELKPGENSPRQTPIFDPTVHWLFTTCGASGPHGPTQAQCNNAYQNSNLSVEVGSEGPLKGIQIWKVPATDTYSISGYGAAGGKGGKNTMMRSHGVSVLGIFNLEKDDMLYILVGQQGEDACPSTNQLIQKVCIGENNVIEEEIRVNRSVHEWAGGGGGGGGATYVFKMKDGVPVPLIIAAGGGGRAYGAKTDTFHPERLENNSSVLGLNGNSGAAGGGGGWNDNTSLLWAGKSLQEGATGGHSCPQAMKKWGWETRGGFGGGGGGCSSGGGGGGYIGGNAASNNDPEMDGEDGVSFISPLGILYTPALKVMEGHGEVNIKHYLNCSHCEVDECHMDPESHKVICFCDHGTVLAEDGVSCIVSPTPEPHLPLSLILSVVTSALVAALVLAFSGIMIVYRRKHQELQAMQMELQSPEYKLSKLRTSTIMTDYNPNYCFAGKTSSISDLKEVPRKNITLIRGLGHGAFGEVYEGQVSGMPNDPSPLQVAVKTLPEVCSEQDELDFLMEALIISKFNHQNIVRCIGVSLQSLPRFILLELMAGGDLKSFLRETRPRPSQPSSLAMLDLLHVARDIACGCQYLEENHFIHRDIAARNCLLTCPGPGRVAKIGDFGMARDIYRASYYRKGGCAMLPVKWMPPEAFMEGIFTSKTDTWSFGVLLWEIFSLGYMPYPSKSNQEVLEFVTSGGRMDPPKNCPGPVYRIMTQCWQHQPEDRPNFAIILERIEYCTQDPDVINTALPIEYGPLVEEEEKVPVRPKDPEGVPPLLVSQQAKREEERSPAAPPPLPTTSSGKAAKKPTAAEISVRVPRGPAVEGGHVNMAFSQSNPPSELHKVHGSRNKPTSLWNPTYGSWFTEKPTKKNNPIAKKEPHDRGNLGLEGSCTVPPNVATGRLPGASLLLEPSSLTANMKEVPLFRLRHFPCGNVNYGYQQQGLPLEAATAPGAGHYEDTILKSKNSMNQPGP

SMILES	residual activity [1] [%]	residual activity [2] [%]	residual activity [3] [%]	residual activity [4] [%]	residual activity [5] [%]	residual activity [6] [%]	residual activity [7] [%]	residual activity [8] [%]	residual activity [9] [%]	residual activity [10] [%]
O=C1NC(=O)/C(=C/c2ccc3c(c2)OC(F)(F)O3)S1	77	127	102	81	66	96	70	91	87	85
CC(C)n1cnc2/c(=N/c3cccc(Cl)c3)nc(NCCO)[nH]c21	52	103	120	76	30	88	45	75	29	90
N#Cc1cnc2cnc(NCc3cccnc3)cc2c1Nc1ccc(F)c(Cl)c1	75	–	92	-2	-1	-5	-1	–	-1	85
O=C1NC(=O)c2c1c1c3ccccc3[nH]c1c1[nH]c3cc(Br)ccc3c21	69	106	99	84	87	82	69	52	45	102
CN(C)CCCn1cc(C2=C(c3c[nH]c4ccccc34)C(=O)NC2=O)c2ccccc21	–	119	76	44	10	26	4	35	11	–
Cc1nc(-c2ccccc2)c(-c2ccncc2)o1	99	119	88	105	108	114	114	99	88	100
CO[C@H]1C[C@@H]2CC[C@@H](C)[C@@](O)(O2)C(=O)C(=O)N2CCCC[C@H]2C(=O)O[C@H]([C@H](C)C[C@@H]2CC[C@@H](O)[C@H](OC)C2)CC(=O)[C@H](C)/C=C(\C)[C@@H](O)[C@@H](OC)C(=O)[C@H](C)C[C@H](C)/C=C/C=C/C=C/1C	32	115	110	79	–	93	107	99	96	85
CO[C@H]1[C@@H](OC)C[C@H](C)[C@@H](OC)C2=CC(=O)C=C(NC(=O)/C(C)=C/C=C/[C@H](OC)[C@@H](OC(N)=O)/C(C)=C/[C@@H]1C)C2=O	50	112	112	94	78	92	78	93	94	88
COc1ccc(C(=O)Nc2sc3c(c2C(N)=O)CCCC3)cc1OC	72	–	83	90	78	93	75	87	75	114
COc1cc2ncc(-c3ccccc3)nc2cc1OC	–	–	–	86	82	–	75	–	77	83
O=[N+]([O-])c1ccc(-c2nc(-c3ccc(F)cc3)c(-c3ccncc3)[nH]2)cc1	65	38	35	97	94	91	91	103	89	96
CC(=O)c1ccc(N2CCOCC2)cc1O	93	129	106	102	90	–	–	97	92	92
COc1ccc(S(=O)(=O)N(CCO)c2ccccc2CN(C)C/C=C/c2ccc(Cl)cc2)cc1	59	96	102	104	76	99	74	100	75	94
Ic1cccc(CSc2nnc(-c3ccncc3)o2)c1	68	98	105	35	25	45	32	105	60	80
N#CC(C#N)=C(N)/C(C#N)=C/c1ccc(O)cc1	–	–	–	92	79	100	–	–	96	81
O=C1Nc2ccccc2/C1=C1/Nc2ccccc2/C1=N\OCCC(O)CO (stereo not drawn)	2	–	–	4	4	3	4	2	5	68
CN(C)c1ccc(/C=C2\C(=O)Nc3ccccc32)cc1	27	127	105	92	50	97	56	93	80	92
CCN(CC)C(=O)c1ccc(Nc2nc(OCC3CCCCC3)c3nc[nH]c3n2)cc1	6	–	–	35	6	22	5	2	4	80
N#C/C(=C(\N)Sc1ccc(N)cc1)c1ccccc1C(F)(F)F	65	108	111	75	57	77	62	106	62	106

— ChEMBL document CHEMBL2218924, “A broad activity screen in support of a chemogenomic map for kinase signalling research and drug discovery” (Biochem J, 2013)
